The results in this text go back to the supplement of paper PMC6555819.

Experiment in all cases: PBM binding z-score (relative to random genomic background probes); higher = stronger binding; sequences stand for … in GC…GCGATTGACAGCGTAGAATGAAGG
In experiment [1] the test system is FXR:RXRa (NR concentration 270 nM, RXRa partner concentration 90 nM). In a few lines:
(§1)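 Probes were double-stranded and carried 34-nt variable regions with direct-repeat seeds, single-nucleotide variants, half-site ablations and random human genomic background sequences, printed on custom Agilent 4×180K protein-binding microarrays. Arrays were incubated 1 h with ligand-free nuclear receptor dimers in PBS pH 7.4, 2% milk, 0.02% Triton X-100, 1 mM DTT, 0.2 mg/mL BSA and 0.4 mg/ml salmon testes DNA. Antibodies against each partner (one per run) detected binding, and scanned fluorescence was regression-normalized. Binding z-scores use the random background probes as reference.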

For experiment [2], the system named is LXRa:RXRa (NR concentration 270 nM, RXRa partner concentration 90 nM). The method in brief:
as §1

Experiment [3] concerns LXRa homodimer (NR concentration 270 nM). The method in brief: as §1
Experiment [4] relates to LXRb:RXRa (NR concentration 270 nM, RXRa partner concentration 90 nM). In a few lines:
as §1

For experiment [5], the system named is LXRb homodimer (NR concentration 270 nM). The method in brief:
as §1

Experiment [6] has as its system PPARa:RXRa (NR concentration 270 nM, RXRa partner concentration 90 nM). In a few lines:
as §1

Experiment [7] has as its system PPARg:RXRa (NR concentration 180 nM, RXRa partner concentration 90 nM). The method in brief:
as §1

Experiment [8] concerns PPARg:RXRa 270nM:90nM, anti-RXR (NR concentration 270 nM, RXRa partner concentration 90 nM). In a few lines:
as §1

Experiment [9] relates to PPARg:RXRa 30nM:10nM, anti-RXR (NR concentration 30 nM, RXRa partner concentration 10 nM). In a few lines:
as §1

Experiment [10] concerns PPARg:RXRa 90nM:30nM, anti-RXR (NR concentration 90 nM, RXRa partner concentration 30 nM). In a few lines: as §1
Experiment [11] relates to PPARg:RXRa DBDmut IVT, anti-RXR (DBD mutation: RXRa K156A/R161A, NR concentration 270 nM, RXRa partner concentration 90 nM). In a few lines:
as §1

For experiment [12], the system named is PPARg:RXRa IVT, anti-PPARg (NR concentration 270 nM, RXRa partner concentration 90 nM). The method in brief:
as §1

The subject of experiment [13] is PPARg DBDmut:RXRa IVT, anti-PPARg (DBD mutation: PPARg1 K132A/R137A, NR concentration 270 nM, RXRa partner concentration 90 nM). In a few lines:
as §1

Experiment [14] has as its system PPARg DBDmut IVT, anti-PPARg (DBD mutation: PPARg1 K132A/R137A, NR concentration 270 nM). In a few lines:
as §1

Experiment [15] concerns PPARg homodimer (NR concentration 180 nM). In a few lines: as §1
Experiment [16] has as its system PXR:RXRa (NR concentration 270 nM, RXRa partner concentration 90 nM). In a few lines:
as §1

The test system of experiment [17] is PXR homodimer (NR concentration 270 nM). The method in brief: as §1
Experiment [18] deals with RARa:RXR (NR concentration 270 nM, RXRa partner concentration 90 nM). In a few lines: as §1
Experiment [19] relates to RARa homodimer (NR concentration 270 nM). The method in brief: as §1
Experiment [20] concerns RARb:RXRa (NR concentration 270 nM, RXRa partner concentration 90 nM). The method in brief: as §1

Consider GCGTCTGGGGCATCAGCAGGTTACCATAACTTAA, for which the PBM binding z-score was -0.332 in experiment [1]; -0.363 in experiment [2]; -0.529 in experiment [3]; 0.524 in experiment [4]; -0.962 in experiment [5]; 0.996 in [6]. For the same sequence, the PBM binding z-score is 0.169 in experiment [7]; 0.239 in experiment [8]; -0.644 in [9]; -0.174 in experiment [10]; 2.39 in [11]; 1.72 in experiment [12]. Also, the PBM binding z-score in [13] is -0.946; in experiment [14], -0.371; in experiment [15], 0.169; in experiment [16] it was -0.00705; in [17], -0.377; in experiment [18], 0.336. Besides, the figures for the PBM binding z-score in experiment [19] and in experiment [20] were -0.422 and 0.978, respectively.

As to TCATATAGGTAAATTCTAGGTGAAAGTCCGATCT, the PBM binding z-score in experiment [1] came out at 1.45; in [2], 1; in [3] it was 0.27; in experiment [4], 0.797; in [5] it was 0.0785; in experiment [6], 2.29. The PBM binding z-score in experiment [7] is 1.84; in [8], 3.22; in experiment [9], 4.21; in experiment [10], 3.75; in experiment [11], 3.83; in experiment [12], 4.08. Moreover, the PBM binding z-score was 1.26 in experiment [13]; 1.32 in experiment [14]; 1.09 in experiment [15]; 0.778 in experiment [16]; 0.524 in [17]; 1.22 in [18]. Also, the PBM binding z-score was 1.61 in experiment [19] and 0.593 in [20].

Consider CCGACTGGGGCAATGTTACCATAACGCACAGCCA, for which the PBM binding z-score in experiment [1] was -0.585; in [2], -0.725; in experiment [3] it was -0.195; in experiment [4] it was -0.162; in experiment [5], -1.01; in experiment [6] it was 0.11. Further, the PBM binding z-score is 1.21 in experiment [7]; 0.645 in [8]; -0.14 in [9]; 0.223 in experiment [10]; 3.67 in [11]; 2.99 in experiment [12]. For the same sequence, the PBM binding z-score was -0.638 in experiment [13]; -0.759 in experiment [14]; 0.142 in [15]; -0.771 in experiment [16]; -0.41 in experiment [17]; -0.456 in [18]. Besides, the PBM binding z-score in experiment [19] is 0.0364; in [20] it was 0.351.

Regarding ATCTCTAGGTAAGACTCAGTTCAGGGAAGAACGC, the PBM binding z-score in experiment [1] was found to be 0.579; in experiment [2] it was 0.883; in experiment [3], 0.863; in experiment [4] it was 0.68; in experiment [5], 1.19; in [6], 0.432. The PBM binding z-score in experiment [7] amounted to 0.216; in experiment [8] it was 0.397; in experiment [9], 0.337; in [10], 0.289; in [11], 1.95; in experiment [12], 0.842. Also, the PBM binding z-score in experiment [13] turned out to be 1.12; in experiment [14], 0.798; in experiment [15], 0.913; in experiment [16], 1.19; in experiment [17], 1.64; in experiment [18] it was 0.799. Moreover, the PBM binding z-score in experiment [19] worked out at 1.28; in experiment [20], 0.579.

As for GCTTCTAGGTCAGGTTGGTCAGCTAACGGGTACG, the PBM binding z-score was 1.94 in [1]; 1.19 in [2]; -0.092 in experiment [3]; 1.17 in [4]; 1.34 in experiment [5]; 2.57 in experiment [6]. For the same sequence, the PBM binding z-score was 3.16 in experiment [7]; 3.17 in [8]; 0.647 in experiment [9]; 2.22 in [10]; 6.57 in [11]; 5.9 in [12]. The PBM binding z-score is 1.46 in [13]; 0.392 in experiment [14]; 1.61 in [15]; 0.562 in experiment [16]; 0.241 in experiment [17]; 1.26 in experiment [18]. Further, the results for the PBM binding z-score in [19] and in experiment [20] were 0.169 and 3.53, respectively.

For the sequence AGTCAAAGTTCACTAGGAAACGTAAGATTCAGCT, the PBM binding z-score in [1] turned out to be 5.38; in experiment [2], 5.47; in experiment [3], 2.41; in experiment [4], 2.89; in [5], 0.822; in experiment [6] it was 4.1. Also, the PBM binding z-score in experiment [7] was 5.8; in experiment [8] it was 6.01; in experiment [9] it was 2.93; in [10], 5.11; in experiment [11], 0.0474; in experiment [12], 2.6. For the same sequence, the PBM binding z-score was 1.13 in [13]; 0.557 in experiment [14]; 2.18 in [15]; 3.61 in experiment [16]; 2.13 in [17]; 2.66 in experiment [18]. For the same sequence, the figures for the PBM binding z-score in experiment [19] and in [20] were 0.899 and 4.84, respectively.
